Shown are actives, neighbours in structure and some others; about 9.8% of the full set was active somewhere.
HttQ103 aggreg – reduces HttQ103-GFP aggregates in PC12 cells; PC12 HttQ103-GFP aggregates, Acumen cytometry, 40 h; Potency, µM (doses to about 46.1 µM), for inactives: at the highest dose activity change, negative = inhibition, usual class: inhibitors; hit rate 1.1% among 220,000; active = well fitted curve in the direction sought with a large enough effect; inconclusive = small, poorly fitted or top-dose-only effect, or another doubt; inactive = no such curve, though single readings can be large; an effect the other way counts as inactive or inconclusive; note: potency is the fitted concentration of half-maximal effect; % is set by controls: 0 for no effect and ±100 for the full control effect; nearly all actives have a fitted effect of over 60% in size
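PC12 cells with ecdysone-inducible HTT exon1 Q103-GFP, induced by 100 nM tebufenozide, given compounds in a concentration series. GFP aggregates (1–25 um, 6 SD above background) counted in lysates by laser-scanning cytometry, 488 nm excitation.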
CBFb RUNX1 block – CBF-beta/RUNX1 interaction disruption; 230,000 tested, under 10 active; AlphaScreen CBFb-His/RUNX1-biotin binding, biochemical; AID 1477; Potency, µM (titrated, usually from 59.8 µM), for the others: at the highest dose activity, negative = inhibition, most hits filed as inhibitors; Q01196+Q13951; active = well fitted curve in the direction sought with a large enough effect; inconclusive = small, poorly fitted or top-dose-only effect, or another doubt; inactive = no such curve, though single readings can be large; an effect the other way counts as inactive or inconclusive; note: % of control where 0% means no effect
Target sequence (Q01196 whole entry, looked up): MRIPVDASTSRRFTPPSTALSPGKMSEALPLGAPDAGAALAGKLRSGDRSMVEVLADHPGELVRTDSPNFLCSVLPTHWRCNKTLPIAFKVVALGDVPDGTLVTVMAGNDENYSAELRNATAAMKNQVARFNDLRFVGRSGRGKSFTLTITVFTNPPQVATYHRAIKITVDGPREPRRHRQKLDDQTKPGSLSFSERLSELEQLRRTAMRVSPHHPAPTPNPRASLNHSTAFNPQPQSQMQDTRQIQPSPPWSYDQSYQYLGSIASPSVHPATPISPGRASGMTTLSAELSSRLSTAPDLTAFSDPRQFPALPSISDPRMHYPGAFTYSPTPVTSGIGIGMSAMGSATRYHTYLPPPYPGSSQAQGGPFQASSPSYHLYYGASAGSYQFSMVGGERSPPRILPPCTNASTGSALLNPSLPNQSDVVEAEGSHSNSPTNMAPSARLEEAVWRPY
Target sequence (Q13951 whole entry, looked up): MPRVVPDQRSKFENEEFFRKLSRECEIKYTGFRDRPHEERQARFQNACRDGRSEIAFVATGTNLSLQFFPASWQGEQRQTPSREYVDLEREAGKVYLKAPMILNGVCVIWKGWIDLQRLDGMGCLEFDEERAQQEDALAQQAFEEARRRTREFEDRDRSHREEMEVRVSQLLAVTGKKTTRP
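His-tagged CBF-beta and biotinylated RUNX1 (30 nM each) were premixed 20 min at room temperature, exposed to compound for 15 min, then given nickel-chelate and streptavidin AlphaScreen beads (50 ng each). After 90 min, AlphaScreen signal was read.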
HTT cytoprotect – cytoprotection in Huntington HTT-Q103 PC12 cell model. PC12 HTT-Q103 induced, cytoprotection, ATP luminescence, 40 h. Potency, µM (doses to about 56.4 µM), inactives show cytoprotection (ATP increase), usual class: activators. hit rate 0.14% among 230,000; active = well fitted curve in the direction sought with a large enough effect; inconclusive = small, poorly fitted or top-dose-only effect, or another doubt; inactive = no such curve, though single readings can be large; an effect the other way counts as inactive or inconclusive; note: potency is the fitted concentration of half-maximal effect; % of control where 0% means no effect; nearly all actives have a fitted effect of over 45% in size
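Readout: ATPlite luminescence (ATP level). Model: stable PC12, inducible Htt exon1 Q103-GFP. Inducer: tebufenozide, 100 nM final. Compounds: dose series. No G418 in medium.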
ALDH1A1 inh – ALDH1A1 (human) enzyme inhibition | P00352 | hit rate 7.3% among 220,000 | Potency, µM (titrated, usually from 75.3 µM), for inactives: at the highest dose activity, negative = inhibition, actives largely listed as inhibitors | Purified ALDH1A1, NADH fluorescence, propionaldehyde substrate | AID 1030;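 note: potency is the fitted concentration of half-maximal effect; plate controls were no enzyme wells and a reference inhibitor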
HPGD inh – blocks human HPGD enzyme activity; P15428; AID 894; Potency, µM, without a hit: at the highest dose activity change, negative = inhibition, most hits filed as inhibitors; purified HPGD, NADH fluorescence kinetic, PGE2 substrate; hit rate 4.3% among 150,000; note: potency is the fitted concentration of half-maximal effect; % is set by controls: 0 for no effect and ±100 for the full control effect
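NADH formation kinetics: reaction with 30 uM PGE2 and 1 mM NAD+ (final), 20 nM enzyme, Tris-HCl pH 8 with Tween 20, after 15 min compound preincubation at room temperature. Fluorescence change, last versus first of five reads.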
JMJD2E inh – inhibitors of human JMJD2E histone demethylase; B2RXH2; JMJD2E catalytic domain, FDH-coupled NADH fluorescence (FDH is formaldehyde dehydrogenase); Potency, µM (top dose mostly 57.1 µM), for inactives: at the top dose activity change, negative = inhibition, most hits filed as inhibitors; hit rate 1.6% among 230,000;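 note: potency is the fitted concentration of half-maximal effect; 0% = wells with enzyme and -100% = buffer wells without enzyme; nearly all actives have a fitted effect of over 50% in size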
Numbers without * were called inactive; ? = inconclusive; . = no result shown; ! = a repeat was not active; [ ] = another dose, or the depositor's remark. Unless noted, calls come from the whole dose curve; as a rule, active = well fitted inhibition curve with a large enough effect (not every such curve was filed as active); inconclusive = small, poorly fitted or top-dose-only effect, or another doubt; inactive = no such curve, though single readings can be large or run the other way.

SMILES	HttQ103 aggreg	CBFb RUNX1 block	HTT cytoprotect	ALDH1A1 inh	HPGD inh	JMJD2E inh
COc1ccc(-c2nc(C#N)c(N3CCN(c4cccc(Cl)c4)CC3)o2)cc1OC	-8.0%	-0.1%	-18.6%[0.074 µM]	?	?	20.6%
Cc1ccc(/C=C2/NC(=O)N(Cc3ccccc3F)C2=O)o1	?	-5.5%	20.1%[10 µM]	15.8µM*	-17.1%	-22.8%
CCOCCCNc1ncnc2c1[nH]c1ccccc12	10µM*	6.6%	-8.5%	?	?	?
CC(C)N=c1c([N+](=O)[O-])nn(C)n1O	28.3%	12.5%	-2.9%	-0.9%	.	6.8%
O=C1CC(N2CCN(c3ncccn3)CC2)C(=O)N1CCc1ccccc1 (centres undefined)	29.8%[9.22 µM]	16.3%	15.8%[10 µM]	-6.1%	.	-27.3%
CC12C=C(/C=C/C=C/c3ccco3)C(C)(C1)C(/C=C/c1ccco1)CC2=O (centres undefined)	.	?	4.4%[10 µM]	-13.5%[13.5 µM]	.	.
O=C(OC(C(=O)Nc1ccc(Cl)cc1C(F)(F)F)c1ccccc1)c1c(Cl)cccc1Cl (centres undefined)	-6.6%	?	12.9%[10 µM]	3.16µM*	-7.9%	-18.3%
CSCSC1=C(C#N)C(c2ccccc2Cl)C(C(C)=O)=C(C)N1 (centres undefined)	-26.2%	14.9%	2.9%	25.1µM*	?	-20.9%
CC(C)(C)Cc1nnc(NS(=O)(=O)c2ccc(F)cc2)s1	0.6%	10.0%	-11.7%	?	?	-5.1%
COc1ccc(NC(=O)C/C(C)=N/NC(=O)C(=O)Nc2cccc(Cl)c2C)c(OC)c1	?	5.6%	-31.2%	1.26µM*	.	0.9%
CC(=O)c1ccc(Sc2ccc(C(C)=O)cc2)cc1	30.3%	-1.6%	-15.6%[10 µM]	0.1%	17.8µM*	-0.7%
COc1ccc(OC)c(-c2cc(C3CCN(c4ncccc4[N+](=O)[O-])CC3)[nH]n2)c1	16.2%	-13.7%	-1.3%	?	14.1µM*	-1.7%
Cc1cc([N+](=O)[O-])ccc1NCc1ccccc1[N+](=O)[O-]	-11.4%[9.22 µM]	-2.7%	-10.8%[10 µM]	17.8µM*	.	9.1%
COc1cccc(C2(O)CCN(CC(=O)NCC3CC3)CC2)c1	-3.2%	3.8%	32.0%	-7.1%	.	-0.7%
O=C(NC1CCS(=O)(=O)C1)/C(=C/c1ccco1)NC(=O)c1ccccc1 (centres undefined)	0.178µM*	-9.4%	0.141µM*	-2.1%	.	-8.0%
COc1ccc(-c2cc(C(=O)N3CC4(C)CC3CC(C)(C)C4)no2)cc1 (centres undefined)	-12.2%	-0.8%	-47.9%	-14.7%	35.5µM*	5.7%
N#Cc1c(NC(=S)NC(=O)c2ccccc2)sc2c1CCC2	11.3%	-3.3%	-19.3%[10 µM]	14.1µM*	-24.7%	3.2%
CCOCCOC(=O)C1=C(C)N(C)C(=O)NC1c1ccccc1Cl (centres undefined)	22.0%	-12.4%	4.0%	7.9%	-3.5%	-2.4%
CCOC(=O)N1CCC(N2CC34C=CC(O3)C(C(=O)Nc3ccc(F)cc3)C4C2=O)CC1 (centres undefined)	-1.4%	-0.1%	-0.4%	-5.8%	-0.1%	-2.3%
Cc1cnc(CN(C)Cc2nc(Cc3cccc(C(F)(F)F)c3)no2)[nH]1	19.3%[9.22 µM]	2.7%	7.7%[10 µM]	1.6%	.	16.3%
CNC(=O)c1oc(-c2ccc(Cl)cc2)nc1C	-6.5%[9.22 µM]	3.9%	-47.2%	-7.1%	.	?
CC/C=C\C/C=C\C/C=C\CCCCCCCC(=O)O	-1.6%	?	?	10µM*!	-3.2%	?
CCn1c2ccccc2c2nnc(SCC(=O)NCCOC)nc21	4.6%	4.2%	-14.8%[10 µM]	-3.1%	15.8µM*	-3.8%
Cc1ccc(S(=O)(=O)C2CS(=O)(=O)CC2O)cc1 (centres undefined)	21.6%	24.6%	2.3%	3.0%	-6.8%	-1.3%
CC(C)Cc1nnc(NS(=O)(=O)c2ccc(Cl)cc2)s1	6.1%	-6.6%	-4.0%[10 µM]	?	-6.2%	6.0%
SMILES	HttQ103 aggreg	CBFb RUNX1 block	HTT cytoprotect	ALDH1A1 inh	HPGD inh	JMJD2E inh
COc1ccc(Cn2nnnc2C(C(C)C)N2CCN(c3ccccc3OC)CC2)cc1 (centres undefined)	-16.2%	0.4%	-4.4%[10 µM]	17.8µM*	-7.8%	3.1%
O=c1c(-c2ccccc2)n[nH]c2ccccc12	-7.0%	3.7%	-56.5%	?	.	?
CCOC(=O)CCS(=O)(=O)c1nc(-c2ccccc2)cc(C(F)(F)F)n1	24.1%	3.1%	0.6%[0.074 µM]	-18.6%	15.8µM*	-25.1%
COCCNc1nc(-c2cccc(NS(C)(=O)=O)c2)nc2ccccc12	.	.	-88.7%	?	.	.
O=C(Cn1nc(-c2ccccc2F)ccc1=O)Nc1ccc(S(=O)(=O)N2CCCCCC2)cc1	-0.4%	6.8%	3.2%[10 µM]	?	31.6µM*	-7.5%
Cc1ccccc1Nc1nc(-c2sc(NC(=O)c3cccc(Cl)c3)nc2C)cs1	-2.0%	-22.6%	-15.8%	17.8µM*	-14.2%	?
CC(C)N(Cc1nccn1C)C(=O)CC1C(=O)NCCN1Cc1ccccc1C(F)(F)F (centres undefined)	3.7%	-1.0%	-20.8%	39.8µM*	.	?
Brc1ccc2ncnc(Nc3ccc(N4CCOCC4)cc3)c2c1	8.91µM*	-26.0%	4.6%	-9.0%	-7.3%	-6.2%
Cc1ccc2cc(N)ccc2n1	-16.1%[9.22 µM]	-5.5%	3.5%[10 µM]	2.2%	.	31.6µM*
COc1ccc2cc(CN(CCc3ccccc3)Cc3nnnn3Cc3ccco3)c(=O)[nH]c2c1	-3.9%	-11.3%	-2.9%[10 µM]	0.0794µM*	-12.0%	?
Cc1ccc(C(=O)CSC2=C(C#N)C(c3ccco3)C3=C(CCCC3=O)N2)cc1 (centres undefined)	-7.6%	-4.7%	-89.7%	?	-15.7%	-8.9%
Cn1c(-c2ccc(F)cc2)cnc1NCc1ccc(C#N)cc1	-1.5%	2.1%	-17.7%[10 µM]	5.01µM*	-13.8%	?
O=C(COC(=O)c1ccccn1)NCc1ccccc1Cl	0.3%	11.1%	-8.3%[10 µM]	-10.8%	-9.4%	-6.4%
CN1Cc2sc(NC(=S)NC(=O)c3ccccc3)c(C#N)c2CC1(C)C	12.3%[9.22 µM]	-19.2%	-10.8%[10 µM]	.	.	-19.8%
COc1cccc(C(=O)C2=NN(C(C)=O)CC2c2ccco2)c1 (centres undefined)	-9.4%	-9.0%	10.4%	-2.1%	.	-2.2%
CC(C)Cn1nc(C(=O)OCC(=O)NCC(F)(F)F)c2ccccc2c1=O	-2.3%	-1.8%	4.6%	0.0%	.	2.5%
O=C(c1cnn(C(=O)c2cccc(S(=O)(=O)N3CCOCC3)c2)c1)c1cc(Cl)cc(Cl)c1O	10.2%[9.22 µM]	0.8%	-10.5%[10 µM]	1.9%	.	?
O=C(NCc1ccccc1)c1cccc(OCC(=O)N2CCN(C(=O)c3ccco3)CC2)c1	7.3%	-2.5%	-15.2%[10 µM]	15.8µM*	-3.8%	-15.4%
O=C(NC1CCN(Cc2ccccc2)CC1)c1ccc(N2CC3CC(C2)c2cccc(=O)n2C3)c([N+](=O)[O-])c1 (centres undefined)	-7.0%	-5.0%	-16.6%	2.2%	.	4.1%
O=C(O)c1cc(C(=O)O)cc(-c2ccc(/C=c3/sc4nc5ccccc5n4c3=O)o2)c1	15.3%	-1.0%	-12.8%[10 µM]	?	.	12.6µM*
